# Data published in article PMC7862700, “An all-to-all approach to the identification of sequence-specific readers for epigenetic DNA modifications on cytosine”.
# What was measured:
# Assay in all cases: DAPPL (digital affinity profiling via proximity ligation, sequencing); 10 mM Tris-HCl pH 7.5, 50 mM NaCl, 1 mM DTT, 4% glycerol, room temperature, 30 min; GST-TFs on glutathione beads, 16-mer random dsDNA library, 0.1% formaldehyde crosslink after washing; high values mean tight binding
# [1] = biological target: T1, FEV (Homo sapiens, UniProt Q99581 1-238); conditions: protein: recombinant; tags: N-terminal GST; dsDNA, one strand shown
# T1 sequence: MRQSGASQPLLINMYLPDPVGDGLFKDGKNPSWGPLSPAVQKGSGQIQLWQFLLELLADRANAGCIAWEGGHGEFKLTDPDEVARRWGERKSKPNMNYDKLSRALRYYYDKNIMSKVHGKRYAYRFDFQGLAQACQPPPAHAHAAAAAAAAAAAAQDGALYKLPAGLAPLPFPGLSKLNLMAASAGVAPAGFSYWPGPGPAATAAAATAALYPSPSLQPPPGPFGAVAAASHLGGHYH
# Summary of the method: (§1)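 The binding signal reported is, for every hexamer, its read frequency for a factor over its read frequency for the tag-only sample. Reads came from pools of yeast-expressed, GST-fused human transcription factors on glutathione beads, barcoded with DNA and mixed with that sample, which were incubated with 200 nmole of a random double-stranded 16-mer DNA library in Tris/NaCl/DTT/glycerol buffer at room temperature for 30 min. After washing, the pools were crosslinked with 0.1% formaldehyde, proximity-ligated with BsaI/T4 ligase for 1 h at 37 °C, PCR-amplified and sequenced on an Illumina NextSeq500.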
# [2] = biological target: ETV5 (Homo sapiens, UniProt P41161 1-510); conditions: protein: recombinant; tags: N-terminal GST; dsDNA, one strand shown
# Summary of the method: as §1
# [3] = biological target: HSF1 (Homo sapiens, UniProt Q00613 1-529); conditions: protein: recombinant; tags: N-terminal GST; chain copies: 3; dsDNA, one strand shown
# Summary of the method: as §1
# [4] = biological target: T2, SPIC (Homo sapiens, UniProt Q8N5J4 1-248); conditions: protein: recombinant; tags: N-terminal GST; dsDNA, one strand shown
# T2 sequence: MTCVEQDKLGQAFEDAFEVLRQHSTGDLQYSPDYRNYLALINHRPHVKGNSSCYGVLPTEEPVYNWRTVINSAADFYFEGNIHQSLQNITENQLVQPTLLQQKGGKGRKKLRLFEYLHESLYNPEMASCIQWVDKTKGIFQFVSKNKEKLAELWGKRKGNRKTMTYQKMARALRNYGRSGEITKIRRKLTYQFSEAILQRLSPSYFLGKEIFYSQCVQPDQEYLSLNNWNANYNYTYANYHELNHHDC
# Summary of the method: as §1
# [5] = biological target: ELF4 (Homo sapiens, UniProt Q99607 1-663); conditions: protein: recombinant; tags: N-terminal GST; dsDNA, one strand shown
# Summary of the method: as §1
# [6] = biological target: T3, ELK4 (Homo sapiens, UniProt P28324-2 1-405); conditions: protein: recombinant; tags: N-terminal GST; dsDNA, one strand shown
# T3 sequence: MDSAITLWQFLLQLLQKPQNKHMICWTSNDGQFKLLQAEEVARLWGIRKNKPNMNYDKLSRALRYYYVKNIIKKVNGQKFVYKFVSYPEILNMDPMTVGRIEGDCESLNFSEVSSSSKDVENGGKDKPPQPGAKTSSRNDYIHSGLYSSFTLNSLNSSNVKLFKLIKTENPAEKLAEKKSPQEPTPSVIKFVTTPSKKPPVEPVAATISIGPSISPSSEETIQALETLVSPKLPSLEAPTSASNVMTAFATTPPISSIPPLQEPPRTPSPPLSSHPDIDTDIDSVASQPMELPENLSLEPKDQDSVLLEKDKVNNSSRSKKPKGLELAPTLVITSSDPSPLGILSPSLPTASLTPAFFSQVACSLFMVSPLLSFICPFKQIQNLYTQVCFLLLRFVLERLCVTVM
# Summary of the method: as §1
# [7] = biological target: T4, ETV2 (Homo sapiens, UniProt O00321 1-342); conditions: protein: recombinant; tags: N-terminal GST; dsDNA, one strand shown
# T4 sequence: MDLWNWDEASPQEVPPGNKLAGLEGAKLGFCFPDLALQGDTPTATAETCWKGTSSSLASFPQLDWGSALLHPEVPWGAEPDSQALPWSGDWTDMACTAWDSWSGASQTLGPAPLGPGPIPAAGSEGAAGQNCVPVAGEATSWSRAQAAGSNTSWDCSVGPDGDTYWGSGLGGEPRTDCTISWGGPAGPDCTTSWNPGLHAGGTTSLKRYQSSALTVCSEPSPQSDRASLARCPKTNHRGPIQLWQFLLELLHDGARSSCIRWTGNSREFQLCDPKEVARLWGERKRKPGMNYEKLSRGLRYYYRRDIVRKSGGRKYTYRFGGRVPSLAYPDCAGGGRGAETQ
# Summary of the method: as §1
# [8] = biological target: T5, ELF3 (Homo sapiens, UniProt P78545 1-371); conditions: protein: recombinant; tags: N-terminal GST; dsDNA, one strand shown
# T5 sequence: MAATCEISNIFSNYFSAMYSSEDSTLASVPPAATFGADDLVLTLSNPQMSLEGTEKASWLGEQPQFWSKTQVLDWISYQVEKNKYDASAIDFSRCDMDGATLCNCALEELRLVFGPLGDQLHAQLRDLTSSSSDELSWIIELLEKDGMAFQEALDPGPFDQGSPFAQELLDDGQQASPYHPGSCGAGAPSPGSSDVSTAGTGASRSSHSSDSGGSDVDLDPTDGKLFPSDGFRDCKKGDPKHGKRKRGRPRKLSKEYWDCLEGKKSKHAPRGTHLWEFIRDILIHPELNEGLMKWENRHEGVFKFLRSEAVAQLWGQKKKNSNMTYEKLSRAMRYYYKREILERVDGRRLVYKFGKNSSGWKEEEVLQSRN
# Summary of the method: as §1
# [9] = biological target: CRX (Homo sapiens, UniProt O43186 1-299); conditions: protein: recombinant; tags: N-terminal GST; dsDNA, one strand shown
# Summary of the method: as §1
# [10] = biological target: ETV1 (Homo sapiens, UniProt P50549 1-477); conditions: protein: recombinant; tags: N-terminal GST; dsDNA, one strand shown
# Summary of the method: as §1
# [11] = biological target: T6, ERF (Homo sapiens, UniProt P50548 1-548); conditions: protein: recombinant; tags: N-terminal GST; dsDNA, one strand shown
# T6 sequence: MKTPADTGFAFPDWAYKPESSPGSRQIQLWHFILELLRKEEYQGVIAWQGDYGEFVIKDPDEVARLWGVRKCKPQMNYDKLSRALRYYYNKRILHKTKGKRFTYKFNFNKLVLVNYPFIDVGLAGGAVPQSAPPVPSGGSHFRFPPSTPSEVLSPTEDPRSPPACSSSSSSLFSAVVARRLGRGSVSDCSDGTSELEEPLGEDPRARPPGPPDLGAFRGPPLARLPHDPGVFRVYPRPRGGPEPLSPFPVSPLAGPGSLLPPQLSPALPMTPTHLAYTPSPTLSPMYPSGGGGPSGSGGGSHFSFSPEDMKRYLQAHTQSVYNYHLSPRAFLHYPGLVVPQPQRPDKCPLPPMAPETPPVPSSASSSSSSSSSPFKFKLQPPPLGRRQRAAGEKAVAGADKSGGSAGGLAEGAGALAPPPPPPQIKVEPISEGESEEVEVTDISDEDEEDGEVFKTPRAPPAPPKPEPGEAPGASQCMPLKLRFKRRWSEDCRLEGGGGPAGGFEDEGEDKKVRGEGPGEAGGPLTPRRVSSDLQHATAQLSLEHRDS
# Summary of the method: as §1
# [12] = biological target: T7, ETV3L (Homo sapiens, UniProt Q6ZN32 1-361); conditions: protein: recombinant; tags: N-terminal GST; dsDNA, one strand shown
# T7 sequence: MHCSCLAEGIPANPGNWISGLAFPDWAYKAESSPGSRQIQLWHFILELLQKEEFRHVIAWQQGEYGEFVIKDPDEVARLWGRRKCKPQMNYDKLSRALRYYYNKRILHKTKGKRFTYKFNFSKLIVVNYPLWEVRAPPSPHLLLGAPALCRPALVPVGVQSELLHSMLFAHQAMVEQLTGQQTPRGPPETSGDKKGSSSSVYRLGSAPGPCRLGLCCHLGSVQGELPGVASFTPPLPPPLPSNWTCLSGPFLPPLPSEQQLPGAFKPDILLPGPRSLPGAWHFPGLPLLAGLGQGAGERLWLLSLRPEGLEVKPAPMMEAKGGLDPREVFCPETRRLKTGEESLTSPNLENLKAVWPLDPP
# Summary of the method: as §1
# [13] = biological target: T8, ETS2 (Homo sapiens, UniProt P15036 1-469); conditions: protein: recombinant; tags: N-terminal GST; dsDNA, one strand shown
# T8 sequence: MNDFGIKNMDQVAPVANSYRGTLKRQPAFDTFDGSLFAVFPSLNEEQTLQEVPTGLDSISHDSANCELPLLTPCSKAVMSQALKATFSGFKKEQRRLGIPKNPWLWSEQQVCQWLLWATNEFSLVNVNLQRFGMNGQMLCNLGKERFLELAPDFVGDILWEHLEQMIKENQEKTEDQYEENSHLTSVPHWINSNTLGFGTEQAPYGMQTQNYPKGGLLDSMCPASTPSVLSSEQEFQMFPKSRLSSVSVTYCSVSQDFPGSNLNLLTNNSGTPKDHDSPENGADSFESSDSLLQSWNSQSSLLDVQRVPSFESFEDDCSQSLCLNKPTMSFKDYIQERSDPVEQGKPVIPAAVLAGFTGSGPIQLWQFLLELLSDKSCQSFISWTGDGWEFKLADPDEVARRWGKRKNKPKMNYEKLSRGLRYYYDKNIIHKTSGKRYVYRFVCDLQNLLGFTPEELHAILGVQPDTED
# Summary of the method: as §1
# [14] = biological target: T9, SPDEF (Homo sapiens, UniProt O95238 1-335); conditions: protein: recombinant; tags: N-terminal GST; dsDNA, one strand shown
# T9 sequence: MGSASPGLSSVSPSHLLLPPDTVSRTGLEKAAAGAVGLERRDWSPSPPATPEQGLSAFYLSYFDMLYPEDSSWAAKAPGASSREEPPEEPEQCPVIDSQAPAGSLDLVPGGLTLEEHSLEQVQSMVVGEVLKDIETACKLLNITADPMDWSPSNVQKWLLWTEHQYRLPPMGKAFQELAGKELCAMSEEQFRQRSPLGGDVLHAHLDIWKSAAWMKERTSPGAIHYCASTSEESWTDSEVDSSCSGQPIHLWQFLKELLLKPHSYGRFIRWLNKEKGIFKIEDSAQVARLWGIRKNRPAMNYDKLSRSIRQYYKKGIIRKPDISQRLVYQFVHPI
# Summary of the method: as §1
# [15] = biological target: T10, ETV7 (Homo sapiens, UniProt Q9Y603 1-341); conditions: protein: recombinant; tags: N-terminal GST; dsDNA, one strand shown
# T10 sequence: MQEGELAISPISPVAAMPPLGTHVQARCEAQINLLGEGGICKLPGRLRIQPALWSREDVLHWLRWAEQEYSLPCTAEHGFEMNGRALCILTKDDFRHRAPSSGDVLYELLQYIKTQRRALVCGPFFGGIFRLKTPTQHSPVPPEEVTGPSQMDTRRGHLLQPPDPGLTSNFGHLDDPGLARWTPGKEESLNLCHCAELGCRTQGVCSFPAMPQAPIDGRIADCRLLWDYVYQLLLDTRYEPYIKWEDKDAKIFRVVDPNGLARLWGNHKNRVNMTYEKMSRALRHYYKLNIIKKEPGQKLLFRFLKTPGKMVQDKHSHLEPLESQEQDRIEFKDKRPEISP
# Summary of the method: as §1
# [16] = biological target: T11, ELF5 (Homo sapiens, UniProt Q9UKW6-2 1-255); conditions: protein: recombinant; tags: N-terminal GST; dsDNA, one strand shown
# T11 sequence: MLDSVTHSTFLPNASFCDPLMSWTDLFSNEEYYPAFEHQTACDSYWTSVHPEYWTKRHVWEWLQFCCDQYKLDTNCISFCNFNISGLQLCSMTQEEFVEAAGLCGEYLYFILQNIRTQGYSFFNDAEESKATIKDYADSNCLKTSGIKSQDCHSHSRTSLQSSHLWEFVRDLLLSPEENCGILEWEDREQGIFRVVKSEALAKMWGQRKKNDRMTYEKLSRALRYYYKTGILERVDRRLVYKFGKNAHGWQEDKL
# Summary of the method: as §1
# [17] = biological target: T12, ETV3 (Homo sapiens, UniProt P41162-2 1-143); conditions: protein: recombinant; tags: N-terminal GST; dsDNA, one strand shown
# T12 sequence: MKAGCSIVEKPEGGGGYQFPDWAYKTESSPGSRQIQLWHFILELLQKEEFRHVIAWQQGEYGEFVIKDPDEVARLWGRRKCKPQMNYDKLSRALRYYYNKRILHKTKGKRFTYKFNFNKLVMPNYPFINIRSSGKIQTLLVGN
# Summary of the method: as §1
# [18] = biological target: ETV6 (Homo sapiens, UniProt P41212 1-452); conditions: protein: recombinant; tags: N-terminal GST; dsDNA, one strand shown
# Summary of the method: as §1
# Sequence of HSF1 (Q00613 whole entry): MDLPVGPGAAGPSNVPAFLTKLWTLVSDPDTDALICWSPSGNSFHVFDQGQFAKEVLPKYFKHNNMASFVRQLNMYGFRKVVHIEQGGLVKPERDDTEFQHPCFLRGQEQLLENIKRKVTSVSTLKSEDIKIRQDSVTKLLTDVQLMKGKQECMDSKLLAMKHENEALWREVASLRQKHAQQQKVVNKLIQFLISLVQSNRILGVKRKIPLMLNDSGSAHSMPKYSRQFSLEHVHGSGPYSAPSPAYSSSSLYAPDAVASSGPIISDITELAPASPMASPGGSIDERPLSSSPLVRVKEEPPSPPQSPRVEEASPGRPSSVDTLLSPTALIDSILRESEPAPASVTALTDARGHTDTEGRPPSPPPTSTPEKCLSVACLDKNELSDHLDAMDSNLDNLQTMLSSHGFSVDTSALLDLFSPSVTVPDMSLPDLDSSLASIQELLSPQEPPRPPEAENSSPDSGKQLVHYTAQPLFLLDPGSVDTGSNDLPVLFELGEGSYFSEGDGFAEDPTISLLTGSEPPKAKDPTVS
# Sequence of ELF4 (Q99607 whole entry): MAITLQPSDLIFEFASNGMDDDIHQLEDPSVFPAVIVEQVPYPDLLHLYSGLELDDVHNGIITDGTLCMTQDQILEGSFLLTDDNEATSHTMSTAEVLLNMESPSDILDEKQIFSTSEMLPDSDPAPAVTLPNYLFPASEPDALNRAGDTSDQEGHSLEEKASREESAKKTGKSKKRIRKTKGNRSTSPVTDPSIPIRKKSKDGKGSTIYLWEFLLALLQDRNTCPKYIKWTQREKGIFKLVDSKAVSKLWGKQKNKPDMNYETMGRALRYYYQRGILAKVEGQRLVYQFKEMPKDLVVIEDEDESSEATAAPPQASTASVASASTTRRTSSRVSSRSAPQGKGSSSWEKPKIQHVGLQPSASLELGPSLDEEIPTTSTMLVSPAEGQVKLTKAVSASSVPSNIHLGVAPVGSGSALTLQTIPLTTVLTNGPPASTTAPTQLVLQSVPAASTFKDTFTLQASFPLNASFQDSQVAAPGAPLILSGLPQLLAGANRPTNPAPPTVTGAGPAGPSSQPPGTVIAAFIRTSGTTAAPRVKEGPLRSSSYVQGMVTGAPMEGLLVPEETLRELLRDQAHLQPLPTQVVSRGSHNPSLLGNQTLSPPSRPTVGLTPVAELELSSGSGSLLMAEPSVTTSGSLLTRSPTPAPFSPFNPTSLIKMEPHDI
# Sequence of CRX (O43186 whole entry): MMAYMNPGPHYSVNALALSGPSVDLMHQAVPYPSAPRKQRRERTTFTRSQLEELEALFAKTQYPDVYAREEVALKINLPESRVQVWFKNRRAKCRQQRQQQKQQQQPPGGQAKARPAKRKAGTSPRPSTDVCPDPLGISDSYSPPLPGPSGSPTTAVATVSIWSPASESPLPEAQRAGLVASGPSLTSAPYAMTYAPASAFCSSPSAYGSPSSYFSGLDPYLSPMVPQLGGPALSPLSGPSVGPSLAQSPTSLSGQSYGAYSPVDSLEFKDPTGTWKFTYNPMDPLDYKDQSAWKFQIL
# Sequence of ETV6 (P41212 whole entry): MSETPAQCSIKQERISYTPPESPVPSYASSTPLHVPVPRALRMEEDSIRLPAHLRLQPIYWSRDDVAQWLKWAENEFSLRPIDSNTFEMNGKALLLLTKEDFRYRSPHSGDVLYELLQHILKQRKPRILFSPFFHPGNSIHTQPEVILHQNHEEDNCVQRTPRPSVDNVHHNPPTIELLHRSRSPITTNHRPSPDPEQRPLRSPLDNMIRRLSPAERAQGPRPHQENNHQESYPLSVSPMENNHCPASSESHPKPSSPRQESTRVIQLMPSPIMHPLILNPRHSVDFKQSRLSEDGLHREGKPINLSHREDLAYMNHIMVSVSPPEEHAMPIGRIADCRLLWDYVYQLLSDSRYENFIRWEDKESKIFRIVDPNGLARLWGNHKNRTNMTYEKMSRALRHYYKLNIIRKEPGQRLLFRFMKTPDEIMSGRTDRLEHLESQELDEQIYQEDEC
# Sequence of ETV1 (P50549 whole entry): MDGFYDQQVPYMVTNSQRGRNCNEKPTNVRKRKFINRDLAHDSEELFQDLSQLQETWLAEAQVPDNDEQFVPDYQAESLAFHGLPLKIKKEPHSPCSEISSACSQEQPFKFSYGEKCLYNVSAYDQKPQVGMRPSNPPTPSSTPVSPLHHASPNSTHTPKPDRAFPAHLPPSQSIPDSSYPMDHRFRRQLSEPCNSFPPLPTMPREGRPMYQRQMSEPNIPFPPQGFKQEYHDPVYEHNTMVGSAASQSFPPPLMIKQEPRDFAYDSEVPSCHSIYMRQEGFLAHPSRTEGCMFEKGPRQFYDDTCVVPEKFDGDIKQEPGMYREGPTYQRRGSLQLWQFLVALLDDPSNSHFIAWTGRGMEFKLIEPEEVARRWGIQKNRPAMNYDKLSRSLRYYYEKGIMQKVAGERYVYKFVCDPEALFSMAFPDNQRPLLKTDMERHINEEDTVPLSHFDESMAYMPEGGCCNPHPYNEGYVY
# Sequence of ETV5 (P41161 whole entry): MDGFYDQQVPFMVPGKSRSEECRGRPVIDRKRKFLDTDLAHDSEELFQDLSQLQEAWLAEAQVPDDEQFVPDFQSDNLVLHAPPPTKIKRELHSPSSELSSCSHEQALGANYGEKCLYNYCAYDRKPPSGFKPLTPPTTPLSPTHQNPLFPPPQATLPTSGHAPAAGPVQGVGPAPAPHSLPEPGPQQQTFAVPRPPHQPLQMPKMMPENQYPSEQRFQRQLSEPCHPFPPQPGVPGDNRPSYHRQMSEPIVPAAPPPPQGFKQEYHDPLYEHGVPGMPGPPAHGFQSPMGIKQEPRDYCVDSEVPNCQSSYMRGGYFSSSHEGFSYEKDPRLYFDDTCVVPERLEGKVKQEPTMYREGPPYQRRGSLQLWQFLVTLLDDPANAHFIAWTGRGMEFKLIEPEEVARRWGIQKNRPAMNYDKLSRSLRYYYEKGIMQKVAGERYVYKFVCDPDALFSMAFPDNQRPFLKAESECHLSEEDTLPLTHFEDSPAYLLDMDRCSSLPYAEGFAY
sequence,measurement,setting,value
CGCTTC,binding signal,[1],"2.28 fold enrichment (6-mer frequency, TF over GST control)"
same,binding signal,[2],"2.34 fold enrichment (6-mer frequency, TF over GST control)"
same,binding signal,[3],"1.26 fold enrichment (6-mer frequency, TF over GST control)"
same,binding signal,[4],"1.77 fold enrichment (6-mer frequency, TF over GST control)"
same,binding signal,[5],"2.02 fold enrichment (6-mer frequency, TF over GST control)"
same,binding signal,[6],"1.77 fold enrichment (6-mer frequency, TF over GST control)"
same,binding signal,[7],"1.68 fold enrichment (6-mer frequency, TF over GST control)"
same,binding signal,[8],"1.93 fold enrichment (6-mer frequency, TF over GST control)"
same,binding signal,[9],"1.05 fold enrichment (6-mer frequency, TF over GST control)"
same,binding signal,[10],"2.03 fold enrichment (6-mer frequency, TF over GST control)"
same,binding signal,[11],"2.11 fold enrichment (6-mer frequency, TF over GST control)"
same,binding signal,[12],"2.03 fold enrichment (6-mer frequency, TF over GST control)"
same,binding signal,[13],"2.07 fold enrichment (6-mer frequency, TF over GST control)"
same,binding signal,[14],"2 fold enrichment (6-mer frequency, TF over GST control)"
same,binding signal,[15],"1.9 fold enrichment (6-mer frequency, TF over GST control)"
same,binding signal,[16],"2.14 fold enrichment (6-mer frequency, TF over GST control)"
same,binding signal,[17],"2.09 fold enrichment (6-mer frequency, TF over GST control)"
same,binding signal,[18],"2.35 fold enrichment (6-mer frequency, TF over GST control)"
